# Laboratory results as given in PubChem BioAssay.
# Values joined by “and” are separate entries in the source; they are usually repeats but may differ in a detail not shown here. Equal entries are not always repeated. Records with an inconclusive call do not appear. For some assays here: Potency and affinity values are given separately. Active and inactive are the calls of the source. Cut-off read from the data, not from the text of the source, unless noted: active = inhibition above about 80%; inactive = the rest.
# Experiments:
# [1] = protection against mutant huntingtin cytotoxicity, PC12 cells, LDH release (AID 1610); settings: PC12 mutant huntingtin toxicity, final LDH at 4 uM, stronger effect = lower value
# [2] = HepG2 cytotoxicity, primary screen, cytotoxicity control for P. falciparum antimalarial project, cell-based, ATP luminescence (AID 2303;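 active = inhibition above 50%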;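 note: 0% = DMSO wells and 100% = digitonin-killed cells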); settings: HepG2 viability, 24-48 h, at 10 µM, stronger effect = higher value
# [3] = biological target: L-lactate dehydrogenase (Plasmodium falciparum (isolate CDC / Honduras)) (UniProt Q27743); experiment: PfLDH activity inhibition – cell lysate, 3D7 strain, counter-screen for P. falciparum growth inhibition project (AID 2304; call rule not given here;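 note: 0% = vehicle and 100% = reference inhibitor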); settings: P. falciparum 3D7 crude extract, LDH APAD/NBT absorbance; at 2 µM; stronger effect = higher value
# [4] = inhibition of 3D7 malaria parasite growth – strain 3D7 (AID 2306; call rule not given here;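 note: 0% = DMSO wells and 100% = chloroquine plus artemisinin control wells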); settings: P. falciparum 3D7 erythrocytic growth, LDH absorbance, 72 h; at 2 µM; stronger effect = higher value
# [5] = biological target: Calcium-dependent protein kinase 1 (Plasmodium falciparum (isolate 3D7)) (UniProt P62344); experiment: PfCDPK1 kinase inhibitors, biochemical, TCAMS library (AID 1159585; cut-off not given, nearly all actives have IC50 up to about 0.98 µM;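 note: inhibitors leave more ATP so luminescence rises with inhibition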); settings: recombinant PfCDPK1, Kinase-Glo ATP depletion luminescence
# [6] = biological target: Plasmodium falciparum protein kinase 6 (PK6, PF3D7_1337100) (UniProt Q8IDW1); experiment: PfPK6 kinase inhibitors, biochemical, TCAMS library (AID 1159586; call rule not given here); settings: recombinant PfPK6, Kinase-Glo ATP depletion luminescence
# [7] = biological target: Protein kinase 7 (PK7), Plasmodium falciparum 3D7 (PF3D7_0213400) (UniProt Q7YTF7); experiment: inhibition of Plasmodium PK7 catalytic activity – biochemical, TCAMS antimalarial set, Kinase-Glo luminescence (AID 1159587; call rule not given here); settings: recombinant PfPK7, Kinase-Glo ATP depletion luminescence
# [8] = HDN33 neuroblastoma growth inhibition, cell-based, chromothripsis tumors, cisplatin or BGB combos (AID 1671450); settings: HDN33 neuroblastoma cells, stronger effect = higher value;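 note: cells exposed to compound for four days; 0% = vehicle DMSO and 100% = cell killing by high DMSO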
# [9] = LFS_MB_1R medulloblastoma cell growth inhibition, synergistic combos for chromothripsis tumors, cisplatin or BGB combos (AID 1671452); settings: LFS_MB_1R medulloblastoma cells, stronger effect = higher value;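 note: cells exposed for 96 hours before readout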
# [10] = HTB85 osteosarcoma cell growth inhibition, synergistic combos for chromothripsis tumors, BGB or cisplatin IC20 combos (AID 1671453); settings: HTB85 osteosarcoma cells, drug combinations, stronger effect = higher value;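 note: cells exposed for 96 hours before readout; 0% = vehicle DMSO and 100% = high DMSO killing control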
# [11] = CRL2098 osteosarcoma cell growth inhibition, synergistic combos for chromothripsis tumors, BGB or cisplatin IC20 combos (AID 1671454); settings: CRL2098 osteosarcoma cells, drug combinations, stronger effect = higher value;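 note: cells exposed for 96 h before readout; 0% = vehicle DMSO and 100% = killing by high DMSO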
# [12] = HD-MB03 medulloblastoma cell growth inhibition, synergistic combos for chromothripsis tumors, BGB or cisplatin IC20 combos (AID 1671455; in the data active = inhibition above about 83%;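 note: 0% = vehicle DMSO and 100% = high DMSO as cytotoxic control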); settings: HD-MB03 medulloblastoma cells, stronger effect = higher value
# [13] = UWB1.289 ovarian carcinoma cell growth inhibition, synergistic combos for chromothripsis tumors, BGB or cisplatin combos (AID 1671456); settings: UWB1.289 ovarian carcinoma cells, stronger effect = higher value;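 note: cells exposed to compound for four days; 0% = vehicle DMSO and 100% = killing by high DMSO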
# [14] = LFS_MB_2R medulloblastoma cell growth inhibition, synergistic combos for chromothripsis tumors, cisplatin combos (AID 1671457); settings: LFS_MB_2R medulloblastoma cells, stronger effect = higher value;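 note: cells exposed to compound for four days before readout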
# [15] = MDA-MB-436 breast carcinoma cell growth inhibition, synergistic combos for chromothripsis tumors, BGB or cisplatin combos (AID 1671458; call rule not given here;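 note: cells exposed for 96 hours; 0% = vehicle DMSO and 100% = killing by high DMSO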); settings: MDA-MB-436 breast carcinoma growth inhibition, drug combinations, stronger effect = higher value
# [16] = UWB1.289_BRCA1 ovarian cancer growth, cell-based, BGB or cisplatin combinations (AID 1671459); settings: UWB1.289 BRCA1 ovarian carcinoma, drug combinations, stronger effect = higher value
# [17] = human astrocyte viability loss, single and combined drugs, cytotoxicity control for chromothriptic childhood tumor combination screen, cell-based, BGB or cisplatin IC20 combos (AID 1671460); settings: Human astrocytes, drug combinations, stronger effect = higher value;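 note: cells exposed to compounds for 96 hours before viability readout; 0% = vehicle and 100% = killing control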
# [18] = growth inhibition of BT084 medulloblastoma cells, cell-based, ICGC_MB145, cisplatin and BGB IC40 combos (AID 1671461); settings: drug combinations, stronger effect = higher value;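 note: cells exposed to drugs for 96 hours; 0% = vehicle DMSO and 100% = high DMSO full killing control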
# [19] = growth inhibition of RCMB18 medulloblastoma cells, cell-based, cisplatin and BGB IC40 combos (AID 1671462); settings: stronger effect = higher value;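 note: cells exposed to compound for four days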
# [20] = growth inhibition of CRL1545 osteosarcoma cells, cell-based, cisplatin and BGB IC20 combos (AID 1671464); settings: stronger effect = higher value;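 note: cells exposed to compound for 96 hours before readout; 0% = vehicle DMSO and 100% = high DMSO killing control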
# [21] = measured here: with BGB IC20 combination, at 0.5 µM
# [22] = measured here: with cisplatin IC20 combination, at 0.5 µM
# [23] = measured here: combination with cisplatin, at 0.5 µM
# [24] = measured here: combination with cisplatin, at 5 µM
# Chain of Protein kinase 7 (PK7), Plasmodium falciparum 3D7 (PF3D7_0213400) (Q7YTF7 1-343): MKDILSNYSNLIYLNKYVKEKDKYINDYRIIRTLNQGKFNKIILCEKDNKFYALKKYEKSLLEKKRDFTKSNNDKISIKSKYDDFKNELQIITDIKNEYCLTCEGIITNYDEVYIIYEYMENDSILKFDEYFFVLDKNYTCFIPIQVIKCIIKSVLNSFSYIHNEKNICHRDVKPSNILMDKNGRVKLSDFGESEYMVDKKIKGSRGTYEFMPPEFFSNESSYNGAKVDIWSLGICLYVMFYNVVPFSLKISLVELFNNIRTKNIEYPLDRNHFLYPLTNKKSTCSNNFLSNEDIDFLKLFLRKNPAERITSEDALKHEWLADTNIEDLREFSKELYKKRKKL
# Chain of L-lactate dehydrogenase (Plasmodium falciparum (isolate CDC / Honduras)) (Q27743 whole entry, looked up): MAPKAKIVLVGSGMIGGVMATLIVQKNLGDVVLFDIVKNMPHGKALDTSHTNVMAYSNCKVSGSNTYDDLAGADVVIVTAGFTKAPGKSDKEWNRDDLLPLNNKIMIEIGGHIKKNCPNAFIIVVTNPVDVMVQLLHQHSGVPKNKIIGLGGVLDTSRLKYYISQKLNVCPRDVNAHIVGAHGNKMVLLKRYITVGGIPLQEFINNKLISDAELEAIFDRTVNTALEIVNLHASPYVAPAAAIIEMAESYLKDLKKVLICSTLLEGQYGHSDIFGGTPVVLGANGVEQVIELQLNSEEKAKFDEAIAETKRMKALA
# Chain of Calcium-dependent protein kinase 1 (Plasmodium falciparum (isolate 3D7)) (P62344 whole entry, looked up): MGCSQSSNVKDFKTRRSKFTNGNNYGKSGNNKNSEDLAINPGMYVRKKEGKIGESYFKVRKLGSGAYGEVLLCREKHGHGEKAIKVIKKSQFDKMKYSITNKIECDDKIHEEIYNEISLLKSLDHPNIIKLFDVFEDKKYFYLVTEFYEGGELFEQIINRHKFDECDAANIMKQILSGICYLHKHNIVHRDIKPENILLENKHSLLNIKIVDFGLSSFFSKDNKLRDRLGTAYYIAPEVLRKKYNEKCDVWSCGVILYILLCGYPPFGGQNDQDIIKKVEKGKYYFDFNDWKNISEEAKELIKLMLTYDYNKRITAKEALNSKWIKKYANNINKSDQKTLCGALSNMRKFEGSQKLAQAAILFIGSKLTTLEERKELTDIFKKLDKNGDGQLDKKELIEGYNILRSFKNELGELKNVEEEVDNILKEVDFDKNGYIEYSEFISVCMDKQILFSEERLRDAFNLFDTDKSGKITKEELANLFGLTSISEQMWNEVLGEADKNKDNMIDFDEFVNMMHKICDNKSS
# Chain of Plasmodium falciparum protein kinase 6 (PK6, PF3D7_1337100) (Q8IDW1 1-305): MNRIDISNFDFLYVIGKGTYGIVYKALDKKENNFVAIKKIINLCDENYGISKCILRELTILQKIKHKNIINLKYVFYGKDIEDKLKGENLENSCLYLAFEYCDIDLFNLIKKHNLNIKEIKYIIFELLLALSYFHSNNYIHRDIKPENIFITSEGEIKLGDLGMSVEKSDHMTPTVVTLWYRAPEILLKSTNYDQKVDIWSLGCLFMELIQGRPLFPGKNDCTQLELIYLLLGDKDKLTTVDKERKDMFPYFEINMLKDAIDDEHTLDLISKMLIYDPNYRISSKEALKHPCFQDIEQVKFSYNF
smiles,measurement,setting,value
CC(C)(C)c1ccc(C(O)CCCN2CCC(C(O)(c3ccccc3)c3ccccc3)CC2)cc1 (stereo not drawn),normalised LDH release,[1],1
COc1ccc(C[C@H](N)C(=O)N[C@H]2[C@@H](O)[C@H](n3cnc4c(N(C)C)ncnc43)O[C@@H]2CO)cc1,inhibition,[2],98% (active)
same,inhibition,[3],5% (inactive)
same,growth inhibition,[4],100% (active)
same,outcome,[5],inactive
same,outcome,[6],inactive
same,outcome,[7],inactive
O=c1ccc2ccc(O)c(O)c2o1,inhibition,[2],4% (inactive)
same,inhibition,[3],0% (inactive)
same,growth inhibition,[4],85% (active)
same,outcome,[5],inactive
same,outcome,[6],inactive
same,outcome,[7],inactive
CN(C)c1nc(N(C)C)nc(N(C)C)n1,inhibition,"[8]; BGB combo, at 5 µM",-7.22% and 3.98%
same,inhibition,[8]; at 0.5 µM,2.99% (inactive) and -25.1% (inactive)
same,inhibition,"[8]; cisplatin combo, at 5 µM",-6.3% and -2.36%
same,inhibition,[8]; [21],12.7% and -32.8%
same,inhibition,[8]; [22],1.13% and -2.01%
same,inhibition,"[8]; single agent, at 5 µM",-11% and -2.53%
same,inhibition,[9]; at 0.5 µM,-12.2% (inactive) and -12.7% (inactive)
same,inhibition,"[9]; measured here: combination with BGB IC40, at 0.05 µM",-30.7% and -16.9%
same,inhibition,[9]; [23],-26.8% and 10.6%
same,inhibition,[9]; [24],4.67% and 9.66%
same,inhibition,[10]; at 0.5 µM,-13.6% (inactive) and -3.84% (inactive)
same,inhibition,"[10]; measured here: with BGB IC20, at 0.5 µM",-29.4% and -7.2%
same,inhibition,"[10]; measured here: with BGB IC20, at 5 µM",-7.32% and 14%
same,inhibition,"[10]; measured here: with cisplatin IC20, at 0.5 µM",-12.3% and -1.06%
same,inhibition,"[10]; measured here: with cisplatin IC20, at 5 µM",6.76% and 3.22%
same,inhibition,"[10]; single agent, at 5 µM",-2.06% and 11.5%
same,inhibition,[11]; at 0.5 µM,-49.5% (inactive) and -47.8% (inactive)
same,inhibition,"[11]; measured here: combination with BGB at IC20, at 0.5 µM",-51.4% and 13.2%
same,inhibition,"[11]; measured here: combination with cisplatin at IC20, at 0.5 µM",-47.8% and -102%
same,inhibition,[12]; at 0.5 µM,1.44% (inactive) and -2.84% (inactive)
same,inhibition,"[12]; measured here: combo with BGB at IC20, at 0.5 µM",-7.11% and -19.4%
same,inhibition,"[12]; measured here: combo with cisplatin at IC20, at 0.5 µM",0.726% and 22%
same,inhibition,[13]; at 0.5 µM,-1.03% (inactive) and 0.53% (inactive)
same,inhibition,"[13]; measured here: inhibition with BGB combination, at 0.05 µM",-18.8% and -9.83%
same,inhibition,"[13]; measured here: inhibition with cisplatin combination, at 0.05 µM",-9.85% and -22.8%
same,inhibition,[14]; at 0.5 µM,-22.5% (inactive) and -23.2% (inactive)
same,inhibition,[14]; [23],-24.3% and -25.9%
same,inhibition,[14]; [24],-28.5% and -13.6%
same,inhibition,[15]; at 0.5 µM,-22.6% (inactive) and -14.7% (inactive)
same,inhibition,"[15]; measured here: BGB combination, at 0.5 µM",-20.2% and -14.3%
same,inhibition,"[15]; measured here: BGB combination, at 5 µM",-29.4% and -4.55%
same,inhibition,"[15]; measured here: cisplatin combination, at 0.5 µM",-45.1% and -27.9%
same,inhibition,"[15]; measured here: cisplatin combination, at 5 µM",-26.8% and -16.1%
same,inhibition,"[16]; BGB combination, concentration series, at 5 µM",3.42% and 17.2%
same,inhibition,[16]; at 0.5 µM,-3.79% (inactive) and -4% (inactive)
same,inhibition,"[16]; cisplatin combination, concentration series, at 5 µM",4.29% and 15.7%
same,inhibition,[17]; at 0.5 µM,2.24% (inactive) and 16.1% (inactive)
same,inhibition,"[17]; measured here: combo with BGB IC20, at 0.5 µM",5.31% and 10%
same,inhibition,"[17]; measured here: combo with cisplatin IC20, at 0.5 µM",-12.9% and 15.6%
same,inhibition,[18]; at 0.5 µM,-16.2% (inactive) and -0.543% (inactive)
same,inhibition,"[18]; cisplatin combination, at 0.5 µM",-6.73% and -17%
same,inhibition,"[18]; cisplatin combination, at 5 µM",-56% and -11.7%
same,inhibition,"[18]; measured here: BGB IC40 combination 0.05 uM, at 0.05 µM",-15.3% and -38.9%
same,inhibition,"[18]; single agent, at 5 µM",-26.9% and -18.4%
same,inhibition,[19]; at 0.5 µM,-17.5% (inactive) and -22.8% (inactive)
same,inhibition,"[19]; cisplatin combo, at 5 µM",8.02% and 8.44%
same,inhibition,"[19]; measured here: BGB IC40 combination, at 0.05 µM",-20.9% and -5.23%
same,inhibition,[19]; [23],-20.5% and -16.6%
same,inhibition,"[19]; single agent, at 5 µM",-16.6% and -17.8%
same,inhibition,[20]; at 0.5 µM,-6.92% (inactive) and -37.6% (inactive)
same,inhibition,[20]; [21],-15.7% and -14.1%
same,inhibition,[20]; [22],-2.53% and -51.8%
same,inhibition,"[20]; single agent, at 0.05 µM",-4.42% and -41.6%
same,inhibition,"[20]; single agent, at 5 µM",18.4% and -24.6%
O=c1cc(-c2ccc(O)cc2)oc2cc(O)cc(O)c12,normalised LDH release,[1],0.887
